# Reference: the supplement of paper PMC4466140
# B1: unnamed (peptide)
# chain: LLLLFVPDSPYDPAI
# B2: unnamed (peptide)
# chain: RKNRAPPQRPRFNRD
# What was measured:
# Test in all cases: SPOT peptide array binding signal intensity (averaged, normalized) (arbitrary units (background-subtracted, floor 0; scale differs between SH3 domains)); higher = stronger binding of the SH3 domain to the peptide
# SpBzz1-D2 = target: SpBzz1-D2
# Method in brief: (§1)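 GST-fused SH3 domains, from four yeast species, were produced in E. coli BL21(DE3) and captured on glutathione Sepharose. Membranes of cellulose carrying synthetic 15-mer peptides, in which cysteines had been replaced by serines, were exposed to each domain at 10 μg/ml overnight at 4°C in TBS-based blocking buffer. After anti-GST antibody, an HRP anti-mouse secondary and luminol, spots were imaged and quantified using Genespotter. Binding signal is normalized and background-subtracted spot intensity, averaged over replicates, in arbitrary units that differ between domains.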
# SpCyk3 = target: SpCyk3
# Method in brief: as §1
# SpHof1 = target: SpHof1
# Method in brief: as §1
# SpHof1-2 = target: SpHof1-2
# Method in brief: as §1
# SpHof1-3 = target: SpHof1-3
# Method in brief: as §1
# SpHse1 = target: SpHse1
# Method in brief: as §1
# SpLsb1 = target: SpLsb1
# Method in brief: as §1
# SpLsb4 = target: SpLsb4
# Method in brief: as §1
# SpMyo1 = target: SpMyo1
# Method in brief: as §1
# SpNbp2 = target: SpNbp2
# Method in brief: as §1
# SpPex13 = target: SpPex13
# Method in brief: as §1
# SpRvs167 = target: SpRvs167
# Method in brief: as §1
# SpSla1-D1-D2 = target: SpSla1-D1-D2
# Method in brief: as §1
# SpSla1-D3 = target: SpSla1-D3
# Method in brief: as §1
# AgAbp1 = target: AgAbp1
# Method in brief: as §1
# AgBbc1 = target: AgBbc1
# Method in brief: as §1
# AgBem1-D1 = target: AgBem1-D1
# Method in brief: as §1
# AgBzz1-D1 = target: AgBzz1-D1
# Method in brief: as §1
# AgBzz1-D2 = target: AgBzz1-D2
# Method in brief: as §1
# AgCyk3 = target: AgCyk3
# Method in brief: as §1
# AgFus1 = target: AgFus1
# Method in brief: as §1
# AgHof1 = target: AgHof1
# Method in brief: as §1
# AgHse1 = target: AgHse1
# Method in brief: as §1
# AgLsb1 = target: AgLsb1
# Method in brief: as §1
# AgLsb4 = target: AgLsb4
# Method in brief: as §1
# AgMyo5 = target: AgMyo5
# Method in brief: as §1
# AgNbp2 = target: AgNbp2
# Method in brief: as §1
# AgRvs167 = target: AgRvs167
# Method in brief: as §1
# AgSho1 = target: AgSho1
# Method in brief: as §1
# AgSla1-D1-D2 = target: AgSla1-D1-D2
# Method in brief: as §1
# AgSla1-D3 = target: AgSla1-D3
# Method in brief: as §1
# CaAbp1-D1 = target: CaAbp1-D1
# Method in brief: as §1
# CaAbp1-D2 = target: CaAbp1-D2
# Method in brief: as §1
# CaBbc1 = target: CaBbc1
# Method in brief: as §1
# CaBem1-D1 = target: CaBem1-D1
# Method in brief: as §1
# CaBzz1-D1 = target: CaBzz1-D1
# Method in brief: as §1
# CaBzz1-D2 = target: CaBzz1-D2
# Method in brief: as §1
# CaCyk3 = target: CaCyk3
# Method in brief: as §1
# CaFus1 = target: CaFus1
# Method in brief: as §1
# CaHof1 = target: CaHof1
# Method in brief: as §1
# CaHse1 = target: CaHse1
# Method in brief: as §1
# CaLsb1 = target: CaLsb1
# Method in brief: as §1
# CaLsb4 = target: CaLsb4
# Method in brief: as §1
# CaMyo5 = target: CaMyo5
# Method in brief: as §1
binder,measurement,setting,value
B1,SPOT peptide array binding signal intensity,SpBzz1-D2,1.5
same,SPOT peptide array binding signal intensity,SpCyk3,25
same,SPOT peptide array binding signal intensity,SpHof1,6.25
same,SPOT peptide array binding signal intensity,SpHof1-2,5.5
same,SPOT peptide array binding signal intensity,SpHof1-3,85.5
same,SPOT peptide array binding signal intensity,SpHse1,1440
same,SPOT peptide array binding signal intensity,SpLsb1,≤ 0
same,SPOT peptide array binding signal intensity,SpLsb4,2
same,SPOT peptide array binding signal intensity,SpMyo1,3
same,SPOT peptide array binding signal intensity,SpNbp2,195
same,SPOT peptide array binding signal intensity,SpPex13,20
same,SPOT peptide array binding signal intensity,SpRvs167,≤ 0
same,SPOT peptide array binding signal intensity,SpSla1-D1-D2,3
same,SPOT peptide array binding signal intensity,SpSla1-D3,1
B2,SPOT peptide array binding signal intensity,AgAbp1,958
same,SPOT peptide array binding signal intensity,AgBbc1,476
same,SPOT peptide array binding signal intensity,AgBem1-D1,438
same,SPOT peptide array binding signal intensity,AgBzz1-D1,256
same,SPOT peptide array binding signal intensity,AgBzz1-D2,154
same,SPOT peptide array binding signal intensity,AgCyk3,16
same,SPOT peptide array binding signal intensity,AgFus1,501
same,SPOT peptide array binding signal intensity,AgHof1,142
same,SPOT peptide array binding signal intensity,AgHse1,631
same,SPOT peptide array binding signal intensity,AgLsb1,230
same,SPOT peptide array binding signal intensity,AgLsb4,131
same,SPOT peptide array binding signal intensity,AgMyo5,6.5
same,SPOT peptide array binding signal intensity,AgNbp2,3290
same,SPOT peptide array binding signal intensity,AgRvs167,7
same,SPOT peptide array binding signal intensity,AgSho1,37
same,SPOT peptide array binding signal intensity,AgSla1-D1-D2,474
same,SPOT peptide array binding signal intensity,AgSla1-D3,52
same,SPOT peptide array binding signal intensity,CaAbp1-D1,924
same,SPOT peptide array binding signal intensity,CaAbp1-D2,998
same,SPOT peptide array binding signal intensity,CaBbc1,1240
same,SPOT peptide array binding signal intensity,CaBem1-D1,65.5
same,SPOT peptide array binding signal intensity,CaBzz1-D1,1760
same,SPOT peptide array binding signal intensity,CaBzz1-D2,1020
same,SPOT peptide array binding signal intensity,CaCyk3,342
same,SPOT peptide array binding signal intensity,CaFus1,758
same,SPOT peptide array binding signal intensity,CaHof1,0.75
same,SPOT peptide array binding signal intensity,CaHse1,149
same,SPOT peptide array binding signal intensity,CaLsb1,5.5
same,SPOT peptide array binding signal intensity,CaLsb4,698
same,SPOT peptide array binding signal intensity,CaMyo5,10.2
